An excerpt weighted towards active compounds, which were near 2% of everything screened.
VLA-4 inh – inhibition in human VLA-4 binding assay, primary screen, VLA-4 allosteric modulator project, MLPCN library, flow cytometry, VLA-4 expressing cells; ligand binding flow cytometry; AID 2557, 2010; 0.2% of 330,000 active; inhibition, % (about 7 µM as worked out from the volumes in the protocol); Integrin alpha-4 (Homo sapiens), P13612; in the data active = inhibition above about 50%
PG9 binder – binders of HIV-1 gp120 antibody PG9, primary screen, biochemical, TR-FRET; HIV-1 gp120 / PG9 antibody interaction; inhibition, % at 6.7 µM; 0.43% of 360,000 active; TR-FRET gp120-PG9 antibody binding; in the data active = inhibition above about 8.5%
Exocytosis inh – LAMP-1 surface exposure blockers, TALL-104 cells – cell-based, flow cytometry, MLPCN library, primary screen; TALL-104 LAMP-1 surface exposure; cells stimulated with thapsigargin and PMA; inhibition, % at 10 µM; 0.66% of 360,000 active;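 active = inhibition above about 55%, limit read from the data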
NR1D1 modulator – modulators of Rev-erb alpha DNA binding, primary screen, biochemical, FITC-DNA, fluorescence polarization, uHTS | Nuclear receptor subfamily 1 group D member 1 (Homo sapiens), P20393 | Rev-erbα–FITC-DNA binding, 90 min | activity, % at 10 µM | 0.79% of 370,000 active | AID 1259318, 2017;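 active = activity above about 14%, limit read from the data; passing the limit was not always enough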;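 note: 0% = DMSO wells with 35 nM protein and 100% = DMSO wells with 750 nM protein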
ABCB6 inh 2 – ABCB6 transporter inhibitors, primary screen, K562-ABCB6 cells, flow cytometry, MLPCN library; ATP-binding cassette sub-family B member 6 (Homo sapiens), Q9NP58; K562-ABCB6 porphyrin accumulation, 1 h; active compounds read low; fluorescence ratio to DMSO, % at 10 µM; 0.19% of 360,000 active;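 active = fluorescence ratio to DMSO below 75%, the collection mean minus 3 SD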;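 note: signal is porphyrin accumulated inside mitochondria; 100% equals median channel fluorescence of DMSO control wells; lower ratio means ABCB6 inhibition with less porphyrin fluorescence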
Target sequence (Q9NP58 whole entry, looked up): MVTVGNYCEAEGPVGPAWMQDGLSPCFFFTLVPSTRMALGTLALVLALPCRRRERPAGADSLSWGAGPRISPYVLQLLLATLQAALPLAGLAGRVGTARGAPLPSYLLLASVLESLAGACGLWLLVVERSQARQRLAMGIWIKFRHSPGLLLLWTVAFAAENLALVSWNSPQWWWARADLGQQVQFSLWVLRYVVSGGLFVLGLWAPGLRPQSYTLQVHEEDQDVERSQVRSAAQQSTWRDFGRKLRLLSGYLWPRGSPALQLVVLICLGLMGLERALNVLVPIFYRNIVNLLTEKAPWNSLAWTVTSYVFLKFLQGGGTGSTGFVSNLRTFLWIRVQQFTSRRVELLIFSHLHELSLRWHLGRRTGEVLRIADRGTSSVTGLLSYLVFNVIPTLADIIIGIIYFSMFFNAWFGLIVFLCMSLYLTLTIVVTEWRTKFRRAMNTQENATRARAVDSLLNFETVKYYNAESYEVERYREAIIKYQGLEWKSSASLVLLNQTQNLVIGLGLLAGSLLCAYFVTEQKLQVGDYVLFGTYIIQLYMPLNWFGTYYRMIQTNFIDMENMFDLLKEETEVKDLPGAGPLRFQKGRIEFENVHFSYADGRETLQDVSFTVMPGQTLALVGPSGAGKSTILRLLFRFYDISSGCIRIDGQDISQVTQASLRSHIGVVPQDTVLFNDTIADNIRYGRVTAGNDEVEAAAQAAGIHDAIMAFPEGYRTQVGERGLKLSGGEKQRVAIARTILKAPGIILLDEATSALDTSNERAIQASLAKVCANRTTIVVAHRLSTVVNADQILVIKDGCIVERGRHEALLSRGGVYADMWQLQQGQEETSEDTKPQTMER
Numbers without * were called inactive.

COc1ccccc1Nc1ncnc2c1cnn2-c1cccc(C)c1 was read as VLA-4 inh -7, PG9 binder -2, Exocytosis inh -2, NR1D1 modulator -1 and ABCB6 inh 2 102.
`COc1ccc(S[C@]2(C(=O)N3CCOCC3)CC(=O)N(P(=O)(OC)OC)[C@@H]2c2ccc(OC)cc2)cc1` gave NR1D1 modulator -4.
Screening Cc1cccc(/C=N/NC(=O)c2ccccc2OCc2cccc(Br)c2)n1 returned VLA-4 inh -8, PG9 binder 0, Exocytosis inh 74*, NR1D1 modulator -2 and ABCB6 inh 2 103.
C/C(CCc1ccccc1)=N\NC(=S)NCCc1ccccc1 was read as VLA-4 inh 8, PG9 binder 1, Exocytosis inh 91*, NR1D1 modulator 5 and ABCB6 inh 2 94.
Screening O=C(CCc1nc(-c2ccccc2F)no1)NCCc1c[nH]c2ccccc12 returned NR1D1 modulator -5.
`Cc1ccc(NC(=O)NCC2CC2(Cl)Cl)cc1` (stereo not drawn) gave VLA-4 inh -7, PG9 binder -1, Exocytosis inh -2, NR1D1 modulator -1 and ABCB6 inh 2 102.
For COc1cccc(NC(=O)c2cc3c(=O)n4ccccc4nc3n(CC(C)C)c2=N)c1 the results were VLA-4 inh 14, PG9 binder -1, Exocytosis inh 68*, NR1D1 modulator -7 and ABCB6 inh 2 98.
`CCOC(=O)C1CCCN(C(=O)Cn2sc3nc(C)cc(C)c3c2=O)C1` (stereo not drawn) gave VLA-4 inh -16, Exocytosis inh 84* and ABCB6 inh 2 100.
Screening O=C1C(Nc2ccc(O)cc2)=C/C(=N/S(=O)(=O)c2cccs2)c2ccccc21 returned PG9 binder -15, Exocytosis inh 57*, NR1D1 modulator -5 and ABCB6 inh 2 123.
For CC(=NNc1nc2ccccc2o1)c1cc2ccccc2cn1 the results were PG9 binder -1, Exocytosis inh 101*, NR1D1 modulator -2 and ABCB6 inh 2 273.
For CC(C)(C)OC(=O)NCc1ccc(NC(=O)c2nc[nH]c2C(=O)NCCNC(=O)c2[nH]cnc2C(=O)Nc2ccc(CNC(=O)OC(C)(C)C)cc2)cc1 the results were VLA-4 inh -5, Exocytosis inh 62* and ABCB6 inh 2 96.
`O=C(OC12CCCN(C1)/C(=C/c1cccnc1)C2)c1ccccc1` (stereo not drawn) gave NR1D1 modulator -4.
Screening Cc1cc(/C=C2/C(=N)N3C(c4ccccc4)=CSC3=NC2=O)c(C)n1-c1ccc(Cl)cc1 returned PG9 binder 1, Exocytosis inh 60*, NR1D1 modulator -1 and ABCB6 inh 2 98.
Screening CCOC(=O)/C(=C\c1cccnc1)C(=O)c1cc(C(C)=O)c(Nc2ccccc2)s1 returned VLA-4 inh 20, Exocytosis inh 60* and ABCB6 inh 2 89.
For CCN(C[C@H]1N[C@@](Cc2ccccc2)(C(=O)OC)[C@H]2C(=O)N(Cc3ccccc3)C(=O)[C@@H]12)S(=O)(=O)c1ccc(OC)cc1 the results were VLA-4 inh -12, PG9 binder -1, Exocytosis inh -4, NR1D1 modulator -1 and ABCB6 inh 2 98.
`CC(C)Oc1ccccc1C1CC(=O)Nc2cc3c(cc21)OCCO3` (stereo not drawn) gave VLA-4 inh 16, PG9 binder 0, Exocytosis inh 11, NR1D1 modulator 3 and ABCB6 inh 2 89.
For N#CCCCc1cn(-c2ccc(-c3noc4c3C(=O)N(CC(=O)N3CCOCC3)CC4)cc2)nn1 the results were NR1D1 modulator 5.
Cc1nc2ccc(CN(C)c3ccc(C(=O)N[C@@H](CCC(=O)O)C(=O)O)s3)cc2c(=O)[nH]1 was read as VLA-4 inh 52*.
For CCCNS(=O)(=O)c1cccc(C(=O)OCc2cc(=O)oc3cc(OC)ccc23)c1 the results were VLA-4 inh 27, PG9 binder -1, Exocytosis inh 70*, NR1D1 modulator 6 and ABCB6 inh 2 102.
`COc1ccc(/C=C2\SC(=S)N(CCCC(=O)N3CCN(C)CC3)C2=O)cc1` gave VLA-4 inh -1, PG9 binder -2, Exocytosis inh 63*, NR1D1 modulator 4 and ABCB6 inh 2 93.
For Cc1[nH]oc(=O)c1N=Nc1ccc2[nH]c(=O)[nH]c2c1 the results were VLA-4 inh -3, PG9 binder -15, Exocytosis inh -2, NR1D1 modulator 16 and ABCB6 inh 2 71*.
`O=C(N[C@H](C(=O)N1CCC[C@H]1C(=O)NC1CCCC1)c1ccccc1)C1CC1` gave PG9 binder -3 and NR1D1 modulator 5.
For COC(=O)c1cc(S(=O)(=O)NCC2CCN(C(=O)C(=O)c3cc4ccccc4o3)CC2)cs1 the results were PG9 binder 0 and NR1D1 modulator -4.
`O=C(OC12CCCN(C1)/C(=C/c1ccc(Cl)cc1)C2)C1CCCCC1` (stereo not drawn) gave NR1D1 modulator 5.
`Cc1ccc(S(=O)(=O)N(C(=O)c2ccncc2)c2ccc(OC(=O)c3ccncc3)c3ccccc23)cc1` gave VLA-4 inh 18, PG9 binder -3, Exocytosis inh 118*, NR1D1 modulator 0 and ABCB6 inh 2 93.
Screening O=Cc1cnc2ccccc2c1-c1ccccc1 returned VLA-4 inh -4, PG9 binder 0, Exocytosis inh 80*, NR1D1 modulator 2 and ABCB6 inh 2 102.
O=C(c1ccccc1)C12COc3ccccc3C1ON=C2c1ccccc1 (stereo not drawn) was read as PG9 binder 0 and NR1D1 modulator -2.
`COc1ccc(OCc2n(CC(=O)OC3CC(C)CCC3C(C)C)c3ccccc3[n+]2C)cc1` (stereo not drawn) gave VLA-4 inh 3, PG9 binder 0, Exocytosis inh 64*, NR1D1 modulator 3 and ABCB6 inh 2 96.
`C=CCCC1CN(Cc2ccc(OC)cc2)S(=O)(=O)c2c(cccc2Sc2ccc(OC)c(OC)c2)O1` (stereo not drawn) gave PG9 binder 0 and NR1D1 modulator -2.
Screening Cc1ccc2c(c1)C(N1CCCC1=O)CC(c1ccco1)N2 (stereo not drawn) returned VLA-4 inh 7, PG9 binder 2, Exocytosis inh 87*, NR1D1 modulator 1 and ABCB6 inh 2 87.
`COc1ccc(CN2CN3Cc4ccccc4C3CS2(=O)=O)cc1` (stereo not drawn) gave NR1D1 modulator 6.
`Cc1onc(-c2ccccc2Cl)c1C(=O)Nc1ccc(S(=O)(=O)NCC2CCCO2)cc1` (stereo not drawn) gave VLA-4 inh 10, PG9 binder -1, Exocytosis inh 0, NR1D1 modulator 2 and ABCB6 inh 2 95.
